Tests used:
Conditions in all cases: 60 µM; 5 days; temperature: 20 °C
Meloidogyne hapla J2 = test: proportion of mobile M. hapla J2 relative to DMSO control (fraction of DMSO control); higher = more viable, less nematicidal, active = 0.7 or less
How it was run: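 Sealed 96-well plates, each well holding around 25 M. hapla J2 in distilled water with compound pinned to 60 µM final (0.6% v/v DMSO), were shaken at 200 rpm for 5 days at 20 °C. Then 2 µL of 1 M NaOH was added to each well. Microscope-scored mobility was normalised to the mean of DMSO-only wells from the same plate. Eight such wells were on each plate, and the two biological replicates were averaged.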

[1] = test system: Caenorhabditis elegans dauer (daf-2(e1370)); test: proportion of mobile C. elegans dauer larvae relative to DMSO control (fraction of DMSO control); higher = more viable, less nematicidal, active = 0.63 or less; extreme values may be limits of the assay
How it was run: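 The proportion of mobile worms, relative to DMSO wells, was scored by dissection microscope and averaged over two biological replicates. Worms were C. elegans dauers, about 20 per well in liquid NGM in 96-well plates, generated from synchronized larvae on MYOB plates with E. coli OP50 at 25 °C for 48 h. They were treated with compound pinned to 60 µM final (0.6% v/v DMSO) and kept in sealed plates shaken at 200 rpm for 5 days at 20 °C.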

Ditylenchus dipsaci = test: proportion of mobile D. dipsaci (mixed stage) relative to DMSO control (fraction of DMSO control); higher = more viable, less nematicidal, active = 0.86 or less; extreme values may be limits of the assay
How it was run: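 Mobility, expressed relative to DMSO controls, is the mean of two biological replicates. The test organisms were D. dipsaci grown on pea plants in Gamborg B-5 agar and extracted into water by filter funnel, with about 20 added per well of a 96-well plate in distilled water. Compound was pinned to 60 µM final (0.6% v/v DMSO), plates were sealed and shaken at 200 rpm for 5 days at 20 °C, and mobile worms were scored under a microscope once 2 µL 1 M NaOH had been added.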

CC(C)(C)c1ccc(-c2nnc(SCC(=O)c3ccc(F)cc3)o2)cc1
inactive: proportion of mobile M. hapla J2 (Meloidogyne hapla J2) 0.825 | proportion of mobile C. elegans dauer larvae [1] 1 | proportion of mobile D. dipsaci (Ditylenchus dipsaci) 1

c1ccc2c(OCc3nc(-c4ccncc4)no3)cccc2c1
inactive: proportion of mobile M. hapla J2 (Meloidogyne hapla J2) 0.979 | proportion of mobile C. elegans dauer larvae [1] 1 | proportion of mobile D. dipsaci (Ditylenchus dipsaci) 1

Cc1ccc(OCc2nc(-c3ccccn3)no2)cc1C
inactive: proportion of mobile M. hapla J2 (Meloidogyne hapla J2) 1.01 | proportion of mobile C. elegans dauer larvae [1] 1 | proportion of mobile D. dipsaci (Ditylenchus dipsaci) 1

O=C(CSc1nnc(-c2cccc(Cl)c2)o1)Nc1nccs1
inactive: proportion of mobile M. hapla J2 (Meloidogyne hapla J2) 0.894 | proportion of mobile C. elegans dauer larvae [1] 1 | proportion of mobile D. dipsaci (Ditylenchus dipsaci) 1

Ic1ccc(CSc2nnc(-c3ccccc3)o2)cc1
inactive: proportion of mobile M. hapla J2 (Meloidogyne hapla J2) 0.991 | proportion of mobile C. elegans dauer larvae [1] 1 | proportion of mobile D. dipsaci (Ditylenchus dipsaci) 1

CCOc1ccccc1-c1nnc(SCC(=O)N2CCC(C)CC2)o1
inactive: proportion of mobile M. hapla J2 (Meloidogyne hapla J2) 0.856 | proportion of mobile C. elegans dauer larvae [1] 1 | proportion of mobile D. dipsaci (Ditylenchus dipsaci) 1

CC(C)C(=O)Nc1ccccc1-c1nc(-c2ccccc2)no1
inactive: proportion of mobile M. hapla J2 (Meloidogyne hapla J2) 0.957 | proportion of mobile C. elegans dauer larvae [1] 1 | proportion of mobile D. dipsaci (Ditylenchus dipsaci) 1

Fc1ccc(-c2nc(-c3ccc(Br)cc3)no2)cc1
inactive: proportion of mobile M. hapla J2 (Meloidogyne hapla J2) 0.848 | proportion of mobile C. elegans dauer larvae [1] 1 | proportion of mobile D. dipsaci (Ditylenchus dipsaci) 1

Clc1ccccc1OCc1nc(-c2ccccn2)no1
inactive: proportion of mobile M. hapla J2 (Meloidogyne hapla J2) 1 | proportion of mobile C. elegans dauer larvae [1] 1 | proportion of mobile D. dipsaci (Ditylenchus dipsaci) 1

O=C(CSc1nnc(-c2cccc(F)c2)o1)Nc1ccccc1C(=O)c1ccccc1
inactive: proportion of mobile M. hapla J2 (Meloidogyne hapla J2) 0.889 | proportion of mobile C. elegans dauer larvae [1] 1 | proportion of mobile D. dipsaci (Ditylenchus dipsaci) 1

Cc1cccc(OCc2nc(-c3ccc(-n4cccc4)cc3)no2)c1
inactive: proportion of mobile M. hapla J2 (Meloidogyne hapla J2) 1.01 | proportion of mobile C. elegans dauer larvae [1] 1 | proportion of mobile D. dipsaci (Ditylenchus dipsaci) 1

Cc1cccc(OCc2nc(-c3ccc(Br)cc3)no2)c1
inactive: proportion of mobile M. hapla J2 (Meloidogyne hapla J2) 1.04 | proportion of mobile C. elegans dauer larvae [1] 1 | proportion of mobile D. dipsaci (Ditylenchus dipsaci) 1
